Assay results published in PubChem BioAssay (NCI).
Compounds without any hit were thinned out: in the full panel of roughly 79,000, 15% have a hit. The source made the active and inactive calls. Cut-off read from the data, not from the text of the source: active = growth inhibition above about 70%; inactive = the rest.

Experiments:
[1] = NCI Yeast Anticancer Drug Screen. Data for the wt2 strain (AID 169);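 note: 0% = growth of vehicle-treated yeast cultures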; settings: S. cerevisiae wt2 strain growth inhibition, active compounds read high
Method in brief: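 Treated yeast vs. vehicle-treated yeast: growth inhibition determined.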

[2] = NCI Yeast Anticancer Drug Screen. Data for the mlh1 strain (AID 171);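 note: 0% = growth of vehicle-treated control cultures of the same strain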; settings: S. cerevisiae mlh1 strain growth inhibition, active compounds read high
Method in brief: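 A yeast strain with a defined genetic lesion serves as the test organism. Cultures receive compound or vehicle, and growth is measured.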

[3] = NCI Yeast Anticancer Drug Screen. Data for the sgs1 strain (AID 173);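 note: 0% = growth of vehicle-only control cultures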; settings: S. cerevisiae sgs1 mutant, active compounds read high
Method in brief: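 A genetically defined yeast mutant is incubated with the test compound, and its growth is compared to that of the same strain given vehicle.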

[4] = NCI Yeast Anticancer Drug Screen. Data for the mlh1 rad18 strain (AID 175); settings: S. cerevisiae mlh1 rad18 strain growth inhibition, active compounds read high
Method in brief: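 Steps: expose repair-defective yeast to compound; measure growth; express inhibition against vehicle-treated controls.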

[5] = NCI Yeast Anticancer Drug Screen. Data for the rad18 strain (AID 177); settings: S. cerevisiae rad18 mutant growth inhibition, active compounds read high
Method in brief: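 Measured value is growth inhibition of a yeast strain bearing a DNA repair alteration, referenced to vehicle-treated cells.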

[6] = NCI Yeast Anticancer Drug Screen. Data for the rad52 strain (AID 147);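 note: 0% = growth of vehicle-treated control cultures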; settings: S. cerevisiae rad52 mutant growth inhibition, active compounds read high
Method in brief: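 Here a repair-compromised yeast strain receives each compound; its growth is then quantified and normalised to vehicle-only controls.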

[7] = NCI Yeast Anticancer Drug Screen. Data for the wt1 strain (AID 149);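 note: 0% = growth of vehicle-treated wt1 cultures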; settings: S. cerevisiae wt1 strain (SPY 50644) growth inhibition, active compounds read high
Method in brief: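 Using yeast strain wt1, compound-induced growth inhibition was determined against vehicle-treated cultures.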

[8] = NCI Yeast Anticancer Drug Screen. Data for the rad50EPP+ strain (AID 151);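 note: 0% = growth of vehicle-treated control cultures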; settings: S. cerevisiae rad50 mutant strain, active compounds read high
Method in brief: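 Read-out is yeast growth inhibition relative to vehicle; cells used were the rad50EPP+ strain.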

[9] = NCI Yeast Anticancer Drug Screen. Data for the mgt1 strain (AID 153); settings: S. cerevisiae mgt1 mutant growth inhibition, active compounds read high
Method in brief: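 Measured: inhibition of mgt1 yeast growth by compound, normalized to vehicle-treated cultures.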

[10] = NCI Yeast Anticancer Drug Screen. Data for the rad50 strain (AID 155);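 note: 0% = growth of vehicle-only cultures of the same strain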; settings: S. cerevisiae rad50 strain growth inhibition, active compounds read high
Method in brief: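 Relative growth inhibition (compound vs vehicle) was measured in yeast with a defined repair-gene alteration.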

[11] = NCI Yeast Anticancer Drug Screen. Data for the mec2-1 strain (AID 157); settings: S. cerevisiae mec2-1 strain, active compounds read high
Method in brief: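 Using mec2-1 yeast: add compound, measure growth, express inhibition versus vehicle-treated cultures.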

[12] = NCI Yeast Anticancer Drug Screen. Data for the rad14 strain (AID 159);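 note: 0% = growth of vehicle-treated control cultures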; settings: S. cerevisiae rad14 strain growth inhibition, active compounds read high
Method in brief: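 Screen for anticancer potential: a yeast strain altered in DNA damage repair is grown with compound, and reduced growth is quantified against vehicle controls.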

[13] = NCI Yeast Anticancer Drug Screen. Data for the sgs1 mgt1 strain (AID 161);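 note: 0% = growth of cultures given vehicle only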; settings: S. cerevisiae sgs1 mgt1 strain, active compounds read high
Method in brief: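 Growth of a repair-deficient yeast mutant was monitored after compound treatment and expressed as inhibition relative to vehicle-treated cultures.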

[14] = NCI Yeast Anticancer Drug Screen. Data for the CLN2oe strain (AID 163);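 note: 0% = growth of vehicle-only control cultures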; settings: S. cerevisiae CLN2oe strain, active compounds read high
Method in brief: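 Whole-cell yeast growth assay. A strain engineered for altered cell-cycle control received compound, and inhibition relative to vehicle-treated cultures was recorded.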

[15] = NCI Yeast Anticancer Drug Screen. Data for the cln2 rad14 strain (AID 165);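 note: 0% = growth equal to vehicle treated cultures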; settings: S. cerevisiae cln2 rad14 strain, active compounds read high
Method in brief: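 Yeast strain cln2 rad14, bearing defects in cell cycle control and DNA repair, serves as the test system; values reflect growth inhibition compared with vehicle.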

[16] = NCI Yeast Anticancer Drug Screen. Data for the bub3 strain (AID 167); settings: S. cerevisiae bub3 mutant strain, active compounds read high
Method in brief: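 Screening used yeast with an engineered genetic alteration affecting cell cycle control. Compound-exposed cultures were compared with vehicle cultures, and reduced growth was taken as inhibition.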

[17] = at 5.0 µM (retest, dose inferred, filed as 0.5)
[18] = at 50.0 µM (retest, dose inferred, filed as 5.0)

Measured: growth inhibition

O=C1C=C(Cl)C(=O)N1c1cccc(Cl)c1
active: [1]; at 3.7 µM 99% | [1]; at 11.0 µM 100% | [1]; at 33.0 µM 100% | [1]; at 100.0 µM 100% | [2]; at 11.0 µM 99% | [2]; at 33.0 µM 100% | [2]; at 100.0 µM 100% | [3]; at 3.7 µM 95% | [3]; at 11.0 µM 99% | [3]; at 33.0 µM 100% | [3]; at 100.0 µM 99% | [4]; [18] 95% | [4]; at 50.0 µM 99.5% | [5]; at 11.0 µM 99% | [5]; at 33.0 µM 99% | [5]; at 100.0 µM 99%
inactive: [1]; at 1.2 µM 30% | [2]; at 1.2 µM -11% | [2]; at 3.7 µM 58% | [3]; at 1.2 µM 21% | [4]; [17] 0% | [5]; at 1.2 µM -1% | [5]; at 3.7 µM 36%

CNCCCNc1c2ccccc2nc2cccc([N+](=O)[O-])c12
inactive: [7]; at 1.2 µM 2% | [7]; at 3.7 µM 28% | [8]; at 1.2 µM 43% | [9]; at 1.2 µM 18% | [9]; at 3.7 µM 42% | [11]; at 1.2 µM 41% | [14]; at 1.2 µM -1% | [14]; at 3.7 µM 28% | [16]; at 1.2 µM -12% | [16]; at 3.7 µM 38% | [16]; [17] 21% | [1]; at 1.2 µM 2% | [1]; at 3.7 µM 23% | [2]; at 1.2 µM 18% | [2]; at 3.7 µM 42% | [3]; at 1.2 µM 67%
active: [6]; at 1.2 µM 83% | [6]; at 3.7 µM 85% | [6]; at 11.0 µM 90% | [6]; at 33.0 µM 94% | [6]; at 100.0 µM 96% | [7]; at 11.0 µM 77% | [7]; at 33.0 µM 92% | [7]; at 100.0 µM 97% | [8]; at 3.7 µM 89% | [8]; at 11.0 µM 96% | [8]; at 33.0 µM 97% | [8]; at 100.0 µM 98% | [9]; at 11.0 µM 72% | [9]; at 33.0 µM 94% | [9]; at 100.0 µM 97% | [10]; at 1.2 µM 73% | [10]; at 3.7 µM 82% | [10]; [17] 77% | [10]; at 11.0 µM 91% | [10]; at 33.0 µM 93% | [10]; [18] 95% | [10]; at 50.0 µM 84.8% | [10]; at 100.0 µM 96% | [11]; at 3.7 µM 87% | [11]; [17] 89% | [11]; at 11.0 µM 92% | [11]; at 33.0 µM 95% | [11]; [18] 97% | [11]; at 50.0 µM 91% | [11]; at 100.0 µM 97% | [12]; at 1.2 µM 84% | [12]; at 3.7 µM 93% | [12]; at 11.0 µM 96% | [12]; at 33.0 µM 96% | [12]; at 100.0 µM 97% | [13]; [17] 87% | [13]; [18] 96% | [13]; at 50.0 µM 91.2% | [14]; at 11.0 µM 80% | [14]; at 33.0 µM 93% | [14]; at 100.0 µM 97% | [15]; [17] 77% | [15]; [18] 95% | [15]; at 50.0 µM 91.3% | [16]; at 11.0 µM 92% | [16]; at 33.0 µM 98% | [16]; [18] 96% | [16]; at 50.0 µM 85.8% | [16]; at 100.0 µM 99% | [1]; at 11.0 µM 86% | [1]; at 33.0 µM 97% | [1]; at 100.0 µM 99% | [2]; at 11.0 µM 72% | [2]; at 33.0 µM 94% | [2]; at 100.0 µM 97% | [3]; at 3.7 µM 84% | [3]; at 11.0 µM 92% | [3]; at 33.0 µM 92% | [3]; at 100.0 µM 95% | [4]; [17] 88% | [4]; [18] 96% | [4]; at 50.0 µM 85.3% | [5]; at 1.2 µM 92% | [5]; at 3.7 µM 95% | [5]; at 11.0 µM 93% | [5]; at 33.0 µM 95% | [5]; at 100.0 µM 96%

C[C](C)(C)[Ge]([O][Ge]([c]1ccccc1)[c]1ccccc1)([O][Ge]([c]1ccccc1)[c]1ccccc1)[C](C)(C)C
inactive: [6]; at 1.2 µM 1% | [6]; at 3.7 µM 15% | [6]; at 11.0 µM 53% | [7]; at 1.2 µM -3% | [7]; at 3.7 µM 5% | [7]; at 11.0 µM 42% | [7]; at 33.0 µM 68% | [8]; at 1.2 µM 0% | [8]; at 3.7 µM 5% | [8]; at 11.0 µM 5% | [8]; at 33.0 µM 1% | [8]; at 100.0 µM -3% | [9]; at 1.2 µM -2% | [9]; at 3.7 µM 3% | [9]; at 11.0 µM 44% | [9]; at 33.0 µM 67% | [9]; at 100.0 µM 62% | [10]; at 1.2 µM -1% | [10]; at 3.7 µM 6% | [10]; [17] 12% | [10]; at 11.0 µM 42% | [10]; at 33.0 µM 63% | [10]; [18] 63% | [11]; at 1.2 µM 4% | [11]; at 3.7 µM 21% | [11]; [17] 29% | [11]; at 11.0 µM 60% | [11]; at 50.0 µM 65.8% | [12]; at 1.2 µM -4% | [12]; at 3.7 µM 1% | [12]; at 11.0 µM 23% | [12]; at 33.0 µM 46% | [12]; at 100.0 µM 57% | [13]; [17] 19% | [13]; at 50.0 µM 61.6% | [14]; at 1.2 µM 4% | [14]; at 3.7 µM 18% | [14]; at 11.0 µM 55% | [15]; [17] 26% | [15]; at 50.0 µM 67.8% | [16]; at 1.2 µM -4% | [16]; at 3.7 µM 4% | [16]; [17] 9% | [16]; at 11.0 µM 53% | [1]; at 1.2 µM -1% | [1]; at 3.7 µM 10% | [1]; at 11.0 µM 46% | [1]; at 33.0 µM 64% | [1]; at 100.0 µM 64% | [2]; at 1.2 µM 0% | [2]; at 3.7 µM 9% | [2]; at 11.0 µM 49% | [2]; at 33.0 µM 66% | [2]; at 100.0 µM 68% | [3]; at 1.2 µM 8% | [3]; at 3.7 µM 27% | [4]; [17] 48%
active: [6]; at 33.0 µM 74% | [6]; at 100.0 µM 78% | [7]; at 100.0 µM 75% | [10]; at 50.0 µM 71.9% | [10]; at 100.0 µM 71% | [11]; at 33.0 µM 80% | [11]; [18] 75% | [11]; at 100.0 µM 79% | [13]; [18] 80% | [14]; at 33.0 µM 74% | [14]; at 100.0 µM 81% | [15]; [18] 82% | [16]; at 33.0 µM 77% | [16]; [18] 79% | [16]; at 50.0 µM 76.7% | [16]; at 100.0 µM 79% | [3]; at 11.0 µM 71% | [3]; at 33.0 µM 78% | [3]; at 100.0 µM 76% | [4]; [18] 90% | [4]; at 50.0 µM 75.9%
